Molecules are shown by their SMILES. Records with an inconclusive call do not appear. The source made the active and inactive calls. How the source made its calls: active means hit-call score of the fitted dose curve at least 0.9, where 1 is the maximum; inconclusive means response in the unintended direction; inactive means score below 0.9.

A short description of this test: ACEA_ER_80hr: ACEA Biosciences xCELLigence Real-Time Cell Analysis on Estrogen Receptor Agonism for Proliferation (AID 2282667). Particulars: T47D proliferation, impedance (xCELLigence), 80 h. In short, it runs like this:
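Estrogen-driven proliferation is captured as electrode impedance in T47D cells 80 h after compound addition. Test articles ran at 8 concentrations, 1:4 dilutions from 100 uM final, in two replicate plates.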
Regarding `CCN(CC)C1CCCCC1`, the molecule was classed as inactive.

As for `O=P(OCC(Br)CBr)(OCC(Br)CBr)OCC(Br)CBr` (centres undefined), the call was inactive.

`Oc1ccc(I)cc1`: the molecule was called inactive.

For the molecule `O=C(O)C(F)(OC(F)(F)C(F)(F)C(F)(F)F)C(F)(F)F` (centres undefined), the call was inactive.

With `Nc1ccc([N+](=O)[O-])cc1Cl`, the call was inactive.

On to `Cc1ccc2c(c1N)C(=O)c1ccccc1C2=O`, for which the result was inactive.

As for `O=C(O)C(F)(F)OC(F)(F)C(F)(F)OC(F)(F)C(=O)O`, the molecule was classed as inactive.

Turning to `CCCCOCC1CO1` (centres undefined), the molecule was called inactive.

With `CC(Cl)CN(C)C` (centres undefined), the molecule was classed as inactive.

In the case of `CCOP(=S)(OCC)SCS(=O)(=O)CC`, the result was inactive.

As to `CCCCC(CC)COP(=O)(Oc1ccccc1)Oc1ccccc1` (centres undefined), the outcome was inactive.

In the case of `CC(C)(C)N(NC(=O)c1ccc(Cl)cc1)C(=O)c1ccccc1`, the outcome was inactive.

Regarding `O=C(O)C(F)(F)C(F)(F)C(=O)O`, the call was inactive.

As for `Nc1ccc(Sc2ccc(N)cc2)cc1`, the molecule was classed as inactive.

Regarding `Cc1ccc(C(=O)Cl)cc1`, the call was inactive.

On to `N#C/C=C/c1ccccc1`, for which the call was inactive.

In the case of `CCOP(=S)(S)OCC`, the molecule was classed as inactive.

Turning to `COP(=O)(CCC(=O)NCO)OC`, the call was inactive.

Consider `CNC(=O)Oc1ccc(N(C)C)c(C)c1`, for which the outcome was inactive.

Consider `Oc1ccccc1Br`, for which the result was inactive.

For `CC(O)C(F)(F)C(F)(F)F` (centres undefined), the outcome was inactive.

On to `C=CC(=O)OCC(CC)(COC(=O)C=C)COC(=O)C=C`, for which the call was inactive.

`O=NN1CCCC1`: the result was inactive.

Take `FC(F)(F)C(F)(C(F)(F)F)C(F)(F)C(F)(F)CC1CO1` (centres undefined): the molecule was classed as inactive.

As usually defined, the AC50 is the concentration giving half of the maximal activity seen. Regarding `CC1(C)CN=C(NN=C(/C=C/c2ccc(C(F)(F)F)cc2)/C=C/c2ccc(C(F)(F)F)cc2)NC1`, the concentration at half-maximal activity (AC50) was 0.0563 µM (active).

For `COP(N)(=S)OC`, the call was inactive.

For `CCCCC(CC)COC(=O)c1c(Br)c(Br)c(Br)c(Br)c1C(=O)OCC(CC)CCCC` (centres undefined), the call was inactive.

`O=S(=O)(F)C(F)(F)C(F)(F)C(F)(F)C(F)(F)C(F)(F)C(F)(F)C(F)(F)C(F)(F)F`: the molecule was called inactive.

For `CC(C)Nc1ccc(Nc2ccccc2)cc1`, the call was inactive.

For the molecule `CC(C)(C)c1ccccc1OP(=O)(Oc1ccccc1)Oc1ccccc1`, the molecule was classed as inactive.

Turning to `c1ccc2c(c1)sc1ccccc12`, the molecule was classed as inactive.

For the molecule `O=c1ssc(Cl)c1Cl`, the molecule was classed as inactive.

For `CCCCc1ccc(O)cc1`, the AC50 was 10.5 µM (active).

As for `C=C(C)C(=O)OCC1CO1` (centres undefined), the call was inactive.

Turning to `O=C(O)CF`, the result was inactive.

For the molecule `CC1=C(C(=O)Nc2ccccc2)S(=O)(=O)CCO1`, the AC50 was 0.267 µM (active).

In the case of `OCC(F)(F)OC(F)(F)C(F)(F)OC(F)(F)C(F)(F)OC(F)(F)F`, the call was inactive.

On to `Cn1[nH]nnc1=S`, for which the result was inactive.

With `OCC(F)(F)OC(F)(F)C(F)(F)OC(F)(F)CO`, the AC50 is 20.2 µM (active).

Values taken from PubChem BioAssay (EPA / NIEHS).
